Compound activity deposited in PubChem by National Center for Advancing Translational Sciences (NCATS).
Shown are actives, neighbours in structure and some others; about 19% of the full set was active somewhere.
TDP1 cell CPT: DT40-hTDP1 cell growth loss with CPT. Potency, µM (doses to about 46.2 µM), inactives show at the top dose activity change, negative = growth inhibition, most hits filed as inhibitors. 420,000 compounds, 12% hits. chicken DT40 Tdp1-/-;hTDP1 cells + 20 nM CPT, ATP luminescence, 48 h; note: potency is the fitted concentration of half-maximal effect; nearly all actives have a fitted effect of over 55% in size
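Chicken DT40 Tdp1-/- cells stably complemented with human TDP1 were seeded at 400 cells/well in medium containing 20 nM camptothecin, exposed to pin-transferred compounds, and grown at 37 °C for at least 48 hr. Viability was read as ATP luminescence.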
ELG1 DNA repair: blocks ELG1-dependent DNA repair in HEK293T cells; HEK293T ELG1-luciferase reporter, luminescence, 16 h; DNA damage induced by 5-fluorouridine; Potency, µM (top dose mostly 46.1 µM), without a hit: at the top dose activity change, negative = inhibition, usual class: inhibitors; 330,000 compounds, 2.3% hits; note: potency is the fitted concentration of half-maximal effect; nearly all actives have a fitted effect of over 55% in size
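5-Fluorouridine DNA damage + compound/DMSO, 2,000 cells/well, 16 h, 37 °C/5% CO2. ONE-Glo, 30 min RT, luminescence. Readout = decrease in reporter signal.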
TDP1 cell noCPT: qHTS for Inhibitors of human tyrosyl-DNA phosphodiesterase 1 (TDP1): qHTS in cells in absence of CPT; DT40 Tdp1-/- hTDP1 cells, no CPT, ATP luminescence, 48 h; Potency, µM (doses to about 46.2 µM), without a hit: top-dose activity change, negative = growth inhibition, actives largely listed as inhibitors; 420,000 compounds, 15% hits; AID 686978, 2013; note: potency is the fitted concentration of half-maximal effect; nearly all actives have a fitted effect of over 55% in size
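Stably hTDP1-transfected Tdp1-null chicken DT40 cells were treated with library compounds minus camptothecin and grown for at least 48 hr at 37 °C, after which cellular ATP was quantified by luminescence.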
TDP1 inh: blocks human tyrosyl-DNA phosphodiesterase 1; AID 485290; Q9NUW8; 350,000 compounds, 0.28% hits; recombinant TDP1, AlphaScreen DNA substrate cleavage; Potency, µM (top dose mostly 130 µM), inactives show at the highest dose activity change, negative = inhibition, hits mostly inhibitors; note: potency is the fitted concentration of half-maximal effect; nearly all actives have a fitted effect of over 40% in size
Target sequence (Q9NUW8 whole entry, looked up): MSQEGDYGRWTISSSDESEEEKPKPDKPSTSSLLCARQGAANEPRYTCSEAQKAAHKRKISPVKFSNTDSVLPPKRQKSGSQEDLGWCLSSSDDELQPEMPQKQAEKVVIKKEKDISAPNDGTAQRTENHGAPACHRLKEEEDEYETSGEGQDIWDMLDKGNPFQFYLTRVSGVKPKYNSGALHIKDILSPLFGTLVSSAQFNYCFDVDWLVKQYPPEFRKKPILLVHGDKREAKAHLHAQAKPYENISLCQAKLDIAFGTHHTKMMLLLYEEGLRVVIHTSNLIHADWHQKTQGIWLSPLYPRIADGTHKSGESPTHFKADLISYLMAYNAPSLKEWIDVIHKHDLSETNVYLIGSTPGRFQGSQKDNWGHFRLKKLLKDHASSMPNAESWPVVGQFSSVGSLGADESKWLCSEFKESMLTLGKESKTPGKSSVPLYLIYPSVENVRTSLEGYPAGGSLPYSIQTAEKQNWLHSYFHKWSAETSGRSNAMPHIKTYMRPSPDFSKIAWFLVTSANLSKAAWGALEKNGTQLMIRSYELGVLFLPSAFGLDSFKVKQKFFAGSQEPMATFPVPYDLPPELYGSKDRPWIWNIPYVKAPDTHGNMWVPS
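Enzyme-compound mixtures sat 15 min at room temperature, followed by a 5 min reaction with 15 nM final substrate and 10 min with AlphaScreen beads. Recombinant human Tdp1 was used at 1 nM final.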
IL1B secr inh: blocks inflammasome-driven IL-1 beta release. THP-1 LPS/ATP IL-1B secretion, AlphaLISA, 16 h; stronger effect = lower value. activity change, % at 57.5 µM. 360,000 compounds, 4.7% hits; in the data active = activity change below about -50%; inconclusive = mostly about -30% to -49%
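THP-1 cells pretreated 1 hr with compounds (up to 57.5 uM final), then stimulated with LPS (250 ng/mL final) plus ATP (1.25 mM final); secreted IL-1B measured by AlphaLISA after 16 hr, decreased signal indicating inhibition.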
Giardia killer: Giardia lamblia killing; activity change, % at 7.66 µM, hits read low; Giardia lamblia trophozoite viability; 340,000 compounds, 0.15% hits; AID 540267; in the data active = activity change below about -80%; inconclusive = between about -30% and that limit;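 note: parasites exposed to compound for two days anaerobically before the ATP read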
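Giardia trophozoites, 100 cells per well, were exposed to compounds for 48 hrs at 37 deg C under anaerobic conditions; viability was then read as ATP content by bioluminescence after 15-30 min at room temperature.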
Numbers without * were called inactive; ? = inconclusive; . = no result given; [ ] = another dose, or the depositor's remark. Unless noted, calls come from the whole dose curve; as a rule, active = well fitted curve in the direction sought with a large enough effect; inconclusive = small, poorly fitted or top-dose-only effect, or another doubt; inactive = no such curve, though single readings can be large; an effect the other way counts as inactive or inconclusive. % is set by controls: 0 for no effect and ±100 for the full control effect.

SMILES | TDP1 cell CPT | ELG1 DNA repair | TDP1 cell noCPT | TDP1 inh | IL1B secr inh | Giardia killer
C=CCC[C@@H](Cc1ccc(F)cc1)C(=O)OC[C@@H](C)NC(=O)[C@@H](CC=C)CC(=O)N[C@H](CO)Cc1ccccc1 | 14.6µM* | ? | ? | 1.8% | ? | -0.8
CCOc1ccc2nc(COC(=O)c3cccc([N+](=O)[O-])c3)c(C(C)=O)[n+]([O-])c2c1 | 4.6% | 11.5% | -7.9% | . | 13.0 | -2.3
CN(C(=O)c1ccccc1C(=O)OCC(=O)c1ccc(F)c(F)c1)C1CCCCC1 | ? | 10.1% | 25.9µM* | 0.4% | ? | 7.1
CC(Oc1cc2oc(=O)c3c(c2cc1Cl)CCCC3)C(=O)NCCN1CCOCC1 (stereo not drawn) | ? | 1.2% | 13µM* | 1.5% | 11.7 | -11.6
O=C(CSc1oc(-c2ccc(F)cc2)nc1S(=O)(=O)c1ccccc1)NC1CCCCC1 | ? | . | ? | 5.9% | . | .
CCOC(=O)c1cc2c(ccn2C)n1CC(=O)Nc1ccc(F)cc1 | 23.1µM* | -10.3% | -21.2% | 2.6% | -25.1 | -3.4
NC(=S)NNc1c(F)c(F)c(F)c(F)c1F | ? | -5.6% | ? | 5.9% | -5.2 | -0.4
COc1ccccc1N(C)S(=O)(=O)c1ccc(Cl)c(C(=O)NCC2(N(C)C)CCCCC2)c1 | ? | ? | 8.2µM* | . | ? | -5.4
COc1ccc(C2SCC(=O)N2c2ccc(F)cc2)cc1 (stereo not drawn) | -3.8% | -4.5% | 1.1% | . | 10.0 | -11.9
COC(=O)Oc1ccc(/C=C/C(=O)OC(C)C)cc1OC(=O)OC | ? | ? | 9.2µM* | -2.7% | 5.3 | -1.4
CC(O)CCCCCCC/C=C/C=C/C(N)=O (stereo not drawn) | . | . | . | 4.8%[21 µM] | . | .
CCOc1ccccc1CN1CCN(Cc2ccc(C)o2)C(CCO)C1 (stereo not drawn) | -19.1% | -2.9% | ? | 2.6% | -7.3 | -14.1
CCN(CC)c1ccc(NS(=O)(=O)c2ccc(-c3cnc(C4CC4)o3)cc2)c(C)c1 | 11.6µM* | . | 16.4µM* | 8.8% | . | .
CCOc1ccc(C2C=C(c3ccc(C)cc3)Nc3nnnn32)cc1 (stereo not drawn) | 9.2µM* | -2.8% | 11.6µM* | 6.2% | -18.9 | 0.7
O=C(NCCc1ccccc1)C1CCC(CNS(=O)(=O)c2cccc3cccnc23)CC1 (stereo not drawn) | 16.4µM* | 9.8% | 23.1µM* | . | -14.6 | 11.0
CC1C(=O)Nc2ccccc2N1C(=O)c1ccccc1 (stereo not drawn) | 3.5% | 15.0% | 5.1% | 5.1% | -0.8 | -2.4
CC(OC(=O)CCN1C(=O)c2cccc([N+](=O)[O-])c2C1=O)C(=O)Nc1cc(Cl)cc(Cl)c1 (stereo not drawn) | -15.7% | -3.5% | -0.2% | -3.4% | -7.8 | -1.8
CC(C)(C)OC(=O)NCc1ccc(CNC(=O)c2[nH]cnc2C(=O)N[C@@H](Cc2ccccc2)C(=O)OC(C)(C)C)cc1 | 18.4µM* | ? | 20.6µM* | . | ? | 8.5
c1ccc(-c2nnc(CN3CCCCC3)o2)cc1 | -6.2% | ? | -12.0% | . | 13.6 | 24.3
CC1Cc2ccccc2N1C(=O)CSc1nnc2c(n1)[nH]c1ccccc12 (stereo not drawn) | ? | 0.2% | 20.6µM* | 6.3% | 25.6 | 12.1
O=c1c2ccccc2ncn1-c1ccc([N+](=O)[O-])cc1[N+](=O)[O-] | 16.4µM* | 14.6µM* | 18.4µM* | . | -64.5* | ?
CCOC(=O)c1cc2c(ccn2C)n1CC(=O)N1CCC(Cc2ccccc2)CC1 | 23.1µM* | ? | 17.8µM* | 11.7% | -74.4* | -4.6
COc1ccc(-c2ccc(C3C4C=CCC(C)C4C(=O)N3Cc3ccccc3)c(F)c2)cc1C (stereo not drawn) | . | . | . | 3.2% | . | 1.3
COc1ccc(C(C)=O)cc1COc1cccnc1[N+](=O)[O-] | ? | ? | 16.4µM* | . | -2.4 | ?
COc1ccc(N2CCN(C(=O)CCCN3C(=O)c4cccc5cccc(c45)C3=O)CC2)cc1 | ? | 10.3µM* | 16.4µM* | 9.6% | -15.5 | 0.1
SMILES | TDP1 cell CPT | ELG1 DNA repair | TDP1 cell noCPT | TDP1 inh | IL1B secr inh | Giardia killer
CCOc1ccc(-n2c(SCC(=O)Nc3cc(C)on3)nnc2-c2c[nH]c3ccccc23)cc1 | -13.3% | -5.4% | -23.7% | 5.6% | 25.3 | -1.6
Cc1cccc(C)c1-n1nnnc1C(C)(C)N1CCN(N=O)CC1 | 21.2% | 2.6% | -11.0% | 2.7% | 15.3 | 4.1
COc1ccccc1NC(=O)C(C)OC(=O)CCC1CCCCC1 (stereo not drawn) | -0.1% | 3.5% | ? | . | 4.9 | 5.0
Cc1oc2ccc(O)cc2c1C(=O)c1ccc(F)cc1 | -25.0% | . | -12.4% | . | ? | 8.9
O=C(COC(=O)C1CC2C=CC1C2)Nc1ccc([N+](=O)[O-])cc1 (stereo not drawn) | 0.9% | ? | -28.7% | 1.7% | -10.3 | -8.8
Cc1ccccc1Cn1c(CN2CCCC(C)C2)nc2c1c(=O)n(C)c(=O)n2C (stereo not drawn) | 8.2µM* | . | 5.8µM* | 2.3% | . | .
COc1ccc(CCNc2cc(C)nc3c(-c4ccc(Cl)cc4)cnn23)cc1OC | 20.6µM* | ? | 16.4µM* | -2.7% | -15.0 | -2.1
COc1cc(NS(=O)(=O)c2cc3c(cc2C)N(C)CCO3)cc(OC)c1OC | 20.6µM* | . | 14.6µM* | -6.5% | . | .
Clc1ccc2c(c1)N=C(N1CCNCC1)c1ccccc1N2 | 13µM* | . | 9.2µM* | 11.0% | . | .
Cc1ccc(-n2ncc3c(N4CCN(CCO)CC4)ncnc32)cc1Cl | 11.6µM* | . | ? | 5.2% | . | .
O=c1c(Cl)c(NCc2ccc(F)cc2)cnn1C12CC3CC(CC(C3)C1)C2 | 16.4µM* | ? | 16.4µM* | -5.7% | -10.6 | -19.1
O=C(Cn1cc(C(F)(F)F)ccc1=O)NCc1ccc(F)cc1 | -2.5% | ? | 9.2% | -6.3%[0.0935 µM] | 0.1 | 4.0
COc1ccc(-n2c(C)cc(C(=O)Cn3nnc4ccccc4c3=O)c2C)cc1 | 20.6µM* | 5.7% | 20.6µM* | 8.4% | 0.0 | 16.3
CCOc1ccc2cc(-c3nnc(Nc4ccccc4F)s3)c(=O)oc2c1 | ? | . | ? | 1.3%[12.3 µM] | . | .
O=C1NC(=NCc2ccccc2)S/C1=C/c1ccc(O)cc1 | ? | ? | 11.6µM* | 2.7% | -75.9* | -3.5
Cn1c(SCC(=O)NCc2ccco2)nnc1-c1ccccc1 | 0.1% | ? | -12.6% | 5.5% | -9.9 | -8.7
O=C(CN1CCN(c2ccccn2)CC1)Nc1ccccc1 | -9.2% | 5.3% | -6.0% | -2.0% | -19.4 | 4.1
CCC(=O)N(CCC(c1ccc(C)cc1)c1ccco1)Cc1ccco1 (stereo not drawn) | ? | 3.0% | 23.1µM* | 5.9% | -4.2 | 0.6
Cc1ccc(-n2ncc(C(=O)NC3CC3)c2C2CCN(C(=O)OC(C)(C)C)CC2)cc1 | -18.4% | 0.9% | -3.3% | 0.9% | 35.9 | -2.7
O=C(c1ccc(Cn2c(=O)[nH]c3ccccc3c2=O)cc1)N1CCN(c2ccc(Cl)cc2)CC1 | 23.1µM* | 23.1µM* | 16.4µM* | 2.0% | -25.3 | -7.8
O=C(C[C@@H]1C/C=C\CCCC(=O)OC[C@@H]2CCCN2C1=O)N[C@H](CO)Cc1ccccc1 | 3.8% | 15.0% | -7.8% | 0.4% | 1.5 | 14.5
CC(C)N(C(=O)CSc1nc2ccc(Cl)cc2[nH]1)c1ccccc1 | ? | . | 23.1µM* | -2.5% | . | .
